The other results are listed elsewhere or left out. Calls of active or inactive are those of the source.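 The calls were made as follows: active = mean inhibition above the hit cutoff derived in the earlier primary screen (cut at about 25% in these data); inactive = the rest.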
Assay: viability loss in Ba/F3 EpoR-JAK2V617F cells, confirmation, JAK2V617F inhibitor project, cell-based, luminescence, triplicate (AID 1521);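 also: 0% = DMSO-treated cells and 100% = JAK inhibitor I control wells; higher means lower luminescence from reduced cell ATP and viability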
Conditions: CellTiter-Glo luminescence, at 5.6 µM, hits give high values

SMILES	inhibition
COc1ccc(OC)c(Nc2nc(-c3ccc(O)c(O)c3)cs2)c1	99% (active)
COc1cc(OC)cc(C(=O)N[C@H](C(=O)Nc2nc3ccccc3[nH]2)C(C)C)c1	99.1% (active)
CCCc1nc2ccccc2c(=O)n1/N=C/c1ccc(O)c(O)c1	67.2% (active)
Cc1ccc(NC(=S)N(CCCN2CCC(C)CC2)Cc2ccco2)cc1	52.5% (active)
COc1ccc(Cc2nnc(N/N=C/c3ccccc3O)[nH]c2=O)cc1OC	98.9% (active)
c1ccc2c(c1)CSc1sccc1C2=C1CCNCC1	57.9% (active)
COc1ccccc1N1CCN(Cc2ccc(OC)c3ccccc23)CC1	31.5% (active)
Cn1c(CCN2CCCCCC2)nc2cc(NC(=O)Nc3ccccc3)ccc21	-1.25% (inactive)
O=C(CCl)N(Cc1cccc([N+](=O)[O-])c1)c1cccc(Cl)c1	99.7% (active)
CCC1CCCCN1CCCNC(=O)c1cc2c(Cl)nc3ccccc3c2s1 (stereo not drawn)	12.1% (inactive)
O=c1oc2ccccc2cc1-c1cn(-c2ccccc2)c(=S)[nH]1	92.7% (active)
CCn1c(/C=C/c2ccc([N+](=O)[O-])o2)nc2ccccc2c1=O	99.1% (active)
COc1ccc(-c2csc(Nc3ccc(O)cc3)n2)cc1	97.2% (active)
Cc1ccc(S(=O)(=O)C2(S(=O)(=O)c3ccc(C)cc3)CCCC2)cc1	62.1% (active)
Cc1cccc(NC(=O)c2ccc([N+](=O)[O-])o2)c1	84.7% (active)
COc1cc(OC)c(C(=O)NC2CCCCCC2)cc1OC	18.7% (inactive)
O=C(CCl)Nc1ccc(Sc2ccc(NC(=O)CCl)cc2)cc1	99.7% (active)
N#C/C=C\Oc1ccc(Cl)cc1N	39.2% (active)
CCCn1c(NC(=O)C23CC4CC(CC(O)(C4)C2)C3)nc2ccccc21	-6.61% (inactive)
Cc1ccc(C2=NN(C)c3nc4ccccc4n3C2)cc1	-7.33% (inactive)
CN(Cc1ccc2nsnc2c1)Cc1nc(Cc2cccc(F)c2)no1	7.27% (inactive)
Oc1ccc(/C=N/Nc2ccc(C(F)(F)F)cn2)cc1O	99.2% (active)
CSCC(=O)N1CCCC(C(=O)c2cc(F)ccc2F)C1 (stereo not drawn)	-9.05% (inactive)
